Reference: PubChem BioAssay AID2279 (Southern Research Specialized Biocontainment Screening …, 2010)
Potency and affinity values are given separately. The source made the active and inactive calls. How the calls were made is not given here.

Assay: CCR5-tropic HIV-1 fusion blockers – cell-based, CCR5-tropic Env, dose response (AID 2279)
Settings: CCR5-tropic HIV-1 Env, reporter read-out; series mostly up to 50 µM

outcome, inactive:
COc1ccc(-c2nn(-c3ccccc3)cc2/C=C\C(=O)Nc2ccc(C(=O)O)cc2)cc1
COc1ccc(NC(=O)c2c[nH]n3c(=O)cc(C4CCN(C(=O)OC(C)(C)C)CC4)nc23)cc1Cl
O=C(Nc1ccc(Br)cc1C(=O)O)c1ccc2c(c1)C(=O)N(Cc1ccccc1)C2=O
COc1ccc(N=C2S/C(=C\c3ccc(OCC(=O)O)cc3)C(=O)N2CCc2c[nH]c3ccccc23)cc1
C=CCOC(=O)C1=C(C)N=c2s/c(=C3\C(=O)N(CC(=O)O)c4ccccc43)c(=O)n2C1c1ccc(OC)cc1 (stereo not given)
O=C(COc1cccc2ccccc12)Nc1ccc(Cl)cc1C(=O)O
O=C(O)COc1ccccc1/C=N/Nc1ccc(S(=O)(=O)Nc2ccc(Cl)cc2)cc1[N+](=O)[O-]
Cc1c(CCC(=O)O)c(=O)oc2c(C)c3occ(-c4ccc(Cl)cc4)c3cc12
CCc1ccc(/C=C2\SC(=S)N(CCCC(=O)Nc3ccccc3C(=O)O)C2=O)cc1
O=C(NCc1ccccc1)c1ccc2c(=O)[nH]c3c(C(=O)NCC4CCCO4)sc(=S)n3c2c1 (stereo not given)
CC(C)c1ccc(OCC(=O)Nc2cccc(C(=O)Nc3ccccc3C(=O)O)c2)cc1
O=C(O)c1cccc(N/N=C/c2cc(Br)cc(Br)c2O)c1
Cc1ccc(-c2cc(C(=O)Nc3ccc(S(=O)(=O)Nc4onc(C)c4C)cc3)c3ccccc3n2)cc1
O=C(O)c1ccc(N/N=C/c2ccc(-c3cccc(Cl)c3)o2)cc1
CC(C)S(=O)(=O)C1=NSC2=NC(=O)/C(=C\c3ccc(-c4cccc(C(=O)O)c4)o3)C(=N)N21
Cc1noc(NS(=O)(=O)c2ccc(NC(=O)Nc3ccc(Cl)c(Cl)c3)cc2)c1C
Cc1ccc(S(=O)(=O)Oc2ccc(/C=C3\C(=N)N4N=C(S(C)(=O)=O)SC4=NC3=O)cc2)cc1
CCc1nnc(NS(=O)(=O)c2ccc(NC(=S)NC(=O)/C=C/c3ccc(F)cc3)cc2)s1
CCOc1cc(Br)cc(C(c2c(C(=O)O)[nH]c3ccccc23)c2c(C(=O)O)[nH]c3ccccc23)c1O
O=C(N/N=C/c1cc(Cl)cc([N+](=O)[O-])c1O)c1ccccc1NS(=O)(=O)c1cccs1
O=[N+]([O-])c1cc(Cl)cc(/C=N/NC(=S)Nc2ccc(S(=O)(=O)N3CCOCC3)cc2)c1O
COc1cccc(NS(=O)(=O)c2ccc3c(c2)C2C=CCC2C(c2ccc(C(=O)O)cc2)N3)c1 (stereo not given)
CCCCCc1c2c(cc(O)c1C(=O)O)OC(=O)c1c(cc(OC)cc1C(=O)CCCC)O2
COc1cc(/C=C2\C(=N)N3N=C(S(C)(=O)=O)SC3=NC2=O)cc(OC)c1OCCOc1ccc(C)cc1
O=C(O)c1ccccc1NS(=O)(=O)c1ccc(NNC(=S)Nc2ccc(OC(F)F)cc2)c([N+](=O)[O-])c1
CCS(=O)(=O)C1=NSC2=NC(=O)/C(=C\c3ccc(OS(=O)(=O)c4ccccc4)c(OC)c3)C(=N)N21
CCc1ccc(N=C2NC(=O)/C(=C/c3cc(Br)c(OCC(=O)O)c(OC)c3)S2)cc1
CCOC(=O)C1=C(C)N=c2s/c(=C\c3ccc(OCC(=O)O)c(OC)c3)c(=O)n2C1c1ccc(OC)cc1 (stereo not given)
COc1ccc(OC)c(/C=C2\SC(=S)N(NS(=O)(=O)c3ccc(C)cc3)C2=O)c1
O=C(O)CSc1cc(C(=O)c2ccccc2O)cn2c(=O)c3c4c(sc3nc12)CCCC4
CCOC(=O)c1sc(N2C(=O)C(O)=C(C(=O)c3ccco3)C2c2cccc([N+](=O)[O-])c2)nc1C (stereo not given)
CCOC(=O)c1sc2nc3c(SCCC(=O)O)cc(C(=O)c4cc(OC)ccc4O)cn3c(=O)c2c1C
Cc1cccc(S(=O)(=O)Nc2nc3ccccc3nc2Nc2cccc(C(=O)O)c2)c1
COc1cc(NS(=O)(=O)c2ccc(Nc3nc(-c4ccccc4)cs3)cc2)nc(OC)n1
CC(C)CS(=O)(=O)C1=NN2C(=N)/C(=C\c3ccc(OC(=O)c4ccco4)cc3)C(=O)N=C2S1
